# CtBP-E1A inh: inhibitors of CtBP/E1A interaction | AlphaScreen GST-E1A/His-CtBP binding, 1536-well; active compounds read low | activity change, % (test concentration not listed) | 340,000 tested, 0.49% active | AID 651724; in the data active = activity change below about -65%; inconclusive = mostly about -30% to -63%
#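 AlphaScreen with 125 nM GST-E1A and 125 nM His-CtBP (5X stocks) in Tris pH 8.0, 300 mM NaCl, BSA, Tween 20, TCEP. Compounds preincubated 2 h at 37 deg C, then glutathione donor/nickel acceptor beads added for 1 h at 37 deg C in dark.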
# TrxR1 substrate: rat thioredoxin reductase 1 substrate activity; O89049; purified TrxR1 substrate turnover, NADPH consumption readout; Potency, µM (highest dose often 114 µM), without a hit: at the top dose activity change, negative = substrate turnover; 390,000 tested, 0.01% active; AID 588456; note: potency is the fitted concentration of half-maximal effect; nearly all actives have a fitted effect of over 50% in size
#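 Rat TrxR1, dispensed at 90 nM, was prereduced with 400 uM NADPH (final) for 5 min at ~22 deg C, then incubated with compound 15 min before 400 uM selenite. A first-read NADPH fluorescence drop versus no-compound background flagged substrates.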
# GALK inhibitor: inhibitors of human galactokinase. P51570. Purified GALK, Kinase-Glo residual ATP luminescence. Potency, µM (highest dose often 57.5 µM), inactives show at the top dose activity change, negative = inhibition, most hits filed as inhibitors. 270,000 tested, 0.007% active. AID 1868; note: potency is the fitted concentration of half-maximal effect
#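 Galactose (100 uM) and ATP (35 uM) were turned over by 5 nM GALK for 1 h at RT. Kinase-Glo Plus then converted the remaining ATP into a luminescent signal.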
# rTrxR1 inhibitor: blocks rat thioredoxin reductase 1; Potency, µM (series often up to 114 µM), without a hit: at the highest dose activity change, negative = inhibition, usual class: inhibitors; 390,000 tested, 1% active; recombinant rTrxR1, NADPH fluorescence consumption, selenite substrate; O89049; note: potency is the fitted concentration of half-maximal effect; nearly all actives have a fitted effect of over 65% in size
#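 Rat TrxR1 (90 nM in the dispensed reagent) was pre-reduced with 400 uM NADPH for 5 min at room temperature, then incubated with compound for 15 min. After 400 uM selenite was added, NADPH fluorescence (Ex 340/Em 450 nm) was followed for 8 min.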
# Eya2 phos inh: Eya2 (human) phosphatase inhibition; 330,000 tested, 0.006% active; O00167; Potency, µM (titrated, usually from 76.9 µM), without a hit: top-dose activity, negative = inhibition, actives largely listed as inhibitors; recombinant Eya2, OMFP fluorescence dephosphorylation (OMFP is methylfluorescein phosphate); note: potency is the fitted concentration of half-maximal effect
#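 Eya2 (0.2 uM) preincubated 10 min at ambient with compound, then OMFP substrate added at 50 uM; 10 min reaction in 50 mM HEPES pH 7.5, 50 mM NaCl, 5 uM MgCl2, 0.05% BSA, 1 mM DTT. Fluorescence read at Ex 485/Em 525 nm.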
# Six1-Eya2 blk: Six1/Eya2 interaction inhibition | AlphaScreen GST-Six1/His-Eya2 binding, biochemical; active compounds read low | 360,000 tested, 0.56% active | AID 651725 | activity change, % (no concentration beside the values); in the data active = activity change below about -65%; inconclusive = mostly about -30% to -63%
# Target sequence (O00167 whole entry, looked up): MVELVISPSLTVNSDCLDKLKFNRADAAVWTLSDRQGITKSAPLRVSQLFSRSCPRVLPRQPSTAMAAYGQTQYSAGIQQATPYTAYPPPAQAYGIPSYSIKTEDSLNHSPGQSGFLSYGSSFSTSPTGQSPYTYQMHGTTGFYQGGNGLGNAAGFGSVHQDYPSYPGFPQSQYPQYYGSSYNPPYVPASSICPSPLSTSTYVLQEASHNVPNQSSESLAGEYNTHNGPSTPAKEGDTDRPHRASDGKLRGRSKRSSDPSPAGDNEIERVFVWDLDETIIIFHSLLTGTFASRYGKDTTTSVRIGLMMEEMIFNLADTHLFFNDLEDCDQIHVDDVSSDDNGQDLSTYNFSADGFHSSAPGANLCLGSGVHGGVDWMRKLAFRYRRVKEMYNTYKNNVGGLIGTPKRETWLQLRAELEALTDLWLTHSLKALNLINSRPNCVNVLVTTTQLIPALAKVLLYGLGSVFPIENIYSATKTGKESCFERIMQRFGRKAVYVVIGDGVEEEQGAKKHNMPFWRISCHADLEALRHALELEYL
# Target sequence (Q15475 whole entry, looked up): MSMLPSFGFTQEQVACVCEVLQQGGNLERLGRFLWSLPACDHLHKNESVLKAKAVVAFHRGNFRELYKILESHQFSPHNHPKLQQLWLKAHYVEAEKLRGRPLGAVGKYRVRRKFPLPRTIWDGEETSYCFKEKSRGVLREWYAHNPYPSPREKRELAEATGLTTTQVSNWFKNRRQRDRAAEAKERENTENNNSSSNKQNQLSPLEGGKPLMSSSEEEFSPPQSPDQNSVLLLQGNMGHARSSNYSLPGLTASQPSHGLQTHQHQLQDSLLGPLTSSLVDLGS
#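 Homogeneous AlphaScreen proximity assay pairing GST-Six1 with His-tagged Eya2 (added as 5X mix: 250 nM and 500 nM) in 50 mM Tris pH 8.0, 300 mM NaCl, 1 mM TCEP. Glutathione donor and nickel acceptor beads; 1 h, 37 °C, dark.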
# Active calls of the source: *; ? = inconclusive; · = no result given; [ ] = remark or other dose. This is a sample that favours compounds with a hit; in the whole collection about 1.5% have one here. Unless noted, calls come from the whole dose curve; as a rule, active = well fitted curve in the direction sought with a large enough effect; inconclusive = small, poorly fitted or top-dose-only effect, or another doubt; inactive = no such curve, though single readings can be large; an effect the other way counts as inactive or inconclusive. % is set by controls: 0 for no effect and ±100 for the full control effect.
SMILES,CtBP-E1A inh,TrxR1 substrate,GALK inhibitor,rTrxR1 inhibitor,Eya2 phos inh,Six1-Eya2 blk
CC(C)c1ccc(C(=O)Nc2cc(-c3ccccc3F)nn2-c2ccccc2)cc1,·,1%[57.1 µM],·,35%[57.1 µM],·,·
COc1ccc(NC(=O)c2sc3nc(C)c(C(=O)Nc4ccc(C)cc4C)c(-c4ccc(C)o4)c3c2N)cc1,·,-8%,·,-2%,·,·
CCOC(=O)c1cccc(NC(=O)[C@H](CSCc2ccccc2)N2Cc3ccccc3C2=O)c1,·,7%,·,19%,·,·
CC1CCCCC1NC(=O)NC(=O)COC(=O)c1nccnc1N (stereo not given),-3,413%,·,?,-27%,2
CC(c1ccccc1)N1CCN(C(=O)CCl)CC1 (stereo not given),·,3%,0%,16µM*,13%,4
O=C(CCc1ccccc1)c1ccc2c(c1)OCCCO2,39,2%,0%,12%,3%,39
CCCCOc1ccc(S(=O)(=O)Nc2ccc(-c3ccc(N4CCCCC4)nn3)cc2)cc1,·,7%[57.1 µM],·,25%[57.1 µM],·,·
COc1ccc(-n2nc(C#N)c(Cl)cc2=O)cc1,0,0%,1%,6.3µM*,-12%,-23
COc1ccc(/C=C2/C=Cc3ccccc32)cc1,·,-1%,·,-16%,·,·
CC(=O)Nc1ccc(S(=O)(=O)N2C3CCCC2CC(NC(=O)C2CCCCC2)C3)cc1 (stereo not given),-3,16%,5%,29%,5%,-67*
Nc1ccc(N2CCCCC2)cc1N1CCCCC1,?,8%[57.1 µM],1%,?,-3%,?
CCOC(=O)c1[nH]c(C)c(CCC(=O)NC(C)c2ccccc2)c1C (stereo not given),·,-5%[57.1 µM],·,-1%[57.1 µM],·,·
CNc1ncnc(Sc2nc(N)nc3nc[nH]c23)c1[N+](=O)[O-],-7,13%[57.1 µM],·,1.3µM*,·,-8
COc1ccc(CN(C(=O)c2ccco2)c2ccc(Br)cc2)cc1OC,-7,5%[57.1 µM],3%,0%[57.1 µM],-15%,-8
Cn1ncc(Cl)c1C(=O)N/N=C/c1ccccn1,-75*,2%,0%,1%,1%,-80*
Cc1ccc(C)c(NC(=O)C(Cc2ccccc2)n2cccc2)c1 (stereo not given),·,-1%,·,0%,·,·
CCn1c(C)nc2cc(C(=O)N/N=C/c3cccc(OC)c3O)ccc21,-93*,-2%[57.1 µM],9%,4%[57.1 µM],-21%,-80*
CS(=O)(=O)c1ccc(C(=O)OCC(=O)NC(=O)C2COc3ccccc3O2)cc1[N+](=O)[O-] (stereo not given),2,-1%,·,8.9µM*,-22%,3
Cc1ccc(OCC(=O)N/N=C/c2ccc([N+](=O)[O-])o2)cc1,-26,-2%,0%,?,-3%,-6
N#CC(C#N)=C1C=CC=CN1/C(=C\c1ccco1)C(=O)c1ccc(-c2ccccc2)cc1,12,2%,-5%,7.1µM*,-8%,-21
COC(=O)c1cccc(Cn2c(Cl)c(/C=N/Nc3ccccc3C)sc2=O)c1,5,-13%,0%,22µM*,1%,-22
COc1ccc(S(=O)(=O)n2nc(OC(C)=O)cc2N)cc1,-9,0%,3%,18µM*,12%,-23
NCc1csc(Nc2ncccn2)n1,-81*,·,·,·,·,-73*
Cc1ccc(C2C(C#N)=C(N)Oc3cc(N)ccc32)cc1 (stereo not given),·,-7%,3%,6%,-21%,-2
O=C1C(=O)c2cccnc2-c2ncccc21,-80*,·,·,·,·,-83*
SMILES,CtBP-E1A inh,TrxR1 substrate,GALK inhibitor,rTrxR1 inhibitor,Eya2 phos inh,Six1-Eya2 blk
O=C(NCCc1ccc(Cl)cc1)C(=O)NCC(c1cccs1)S(=O)(=O)c1ccccc1 (stereo not given),·,7%[57.1 µM],·,31%[57.1 µM],·,·
O=C1ON=C(c2cccc([N+](=O)[O-])c2)/C1=C/c1ccc(O)cc1,·,-17%[57.1 µM],-6%,7.9µM*,-14%,2
O=C(N/N=C(\c1ccccc1)c1cccnc1)c1cccc(F)c1,-3,-5%[57.1 µM],-2%,17%[57.1 µM],-6%,-80*
NS(=O)(=O)c1ccc(NC2=CC(c3ccc([N+](=O)[O-])cc3)N(c3ccc(S(N)(=O)=O)cc3)C2=O)cc1 (stereo not given),-2,-7%,-7%,50µM*,?,1
O=C(N/N=C\C=C\c1ccco1)c1cncc(Br)c1,-5,-16%,-2%,50µM*,17%,-19
CCOC(=O)C(Oc1ccc2c(-c3ccccc3)cc(=O)oc2c1C)c1ccccc1 (stereo not given),12,5%[57.1 µM],-2%,14%[57.1 µM],-2%,1
COC(=O)CC1Oc2ccccc2-n2cc(-c3ccc(Cl)cc3)nc21 (stereo not given),·,3%,·,12%,·,·
N#Cc1c(NC(=O)/C=C/c2ccco2)sc2c1CCCC2,1,-7%,0%,40µM*,4%,-13
Cc1noc(NS(=O)(=O)c2ccc(NC(=O)CSc3nnc4c(n3)[nH]c3ccccc34)cc2)c1C,-90*,-5%,-8%,13%,0%,-88*
COC(=O)/C(=C\c1ccc([N+](=O)[O-])o1)NC(=O)c1ccccc1,-2,-15%,0%,32µM*,-6%,-3
COCCCNC(=O)CS(=O)Cc1nc(-c2ccccc2C)oc1C (stereo not given),8,-1%[57.1 µM],2%,?,-1%,0
COc1ccc(Cl)cc1C(Nc1cccnc1)c1ccc2cccnc2c1O (stereo not given),-67*,3%[57.1 µM],-1%,4µM*,-8%,?
Cc1ccc(C)c(NC(=O)c2cc(S(=O)(=O)N3CCCc4ccccc43)ccc2F)c1,·,2%[57.1 µM],·,22%[57.1 µM],·,·
Cc1ccc(O)c(CNc2cccc3cccnc23)c1,?,-2%[57.1 µM],3%,-1%[57.1 µM],8%,-22
COc1cc(Cl)cc(/C=N\NC(=O)c2ccc3c(c2)OCO3)c1O,?,·,·,·,·,-88*
O=C1CC(N2CCN(c3ccccn3)CC2)C(=O)N1CC(c1ccccc1)c1ccccc1 (stereo not given),-12,-6%,-2%,25µM*,-9%,-12
CN=c1scc(-c2ccccc2F)n1/N=C/c1ccc(O)c(O)c1O,?,3%[57.1 µM],12%,-22%[57.1 µM],-5%,-75*
COc1ccc(C2=Nn3c(nnc3-c3ccco3)SC2)cc1OC,-87*,-13%,3%,-22%,13%,-71*
Cc1cccc(NC(=O)CCn2cnnn2)c1C,·,10%[11.4 µM],·,12%,·,·
COc1cc(/C=C2/SC(=Nc3ccc(O)cc3)NC2=O)cc(OC)c1O,0,-8%,0%,5%[57.1 µM],-6%,-71*
O=C(CCl)Nc1ccccc1C(=O)c1ccccc1,-19,-10%,6%,20µM*,0%,0
C=CCOc1ccc(/C=C2\N=C(C)OC2=O)cc1OC,1,6%[57.1 µM],-1%,-46%,-8%,-3
Cc1ccc(C2(CCNCc3ccc(N(C)C)cc3)CCOC(C(C)C)C2)cc1 (stereo not given),?,4%[57.1 µM],0%,-3%[57.1 µM],-15%,?
Cc1cccc[n+]1CCCCCCCCCC[n+]1ccccc1C,-2,10%[57.1 µM],5%,16%,3%,1
COc1ccc(CCNC(=O)Cn2cc(C(=O)c3ccccc3)c(=O)c3ccc(C)nc32)cc1OC,·,-1%,·,14%,·,·
CCOc1ccc(CC(=O)C2C(=O)CCCC2=O)cc1OCC,-2,3%[57.1 µM],-1%,28µM*,14%,13
c1ccc(-c2nc(-c3ccco3)cs2)nc1,-14,16%,0%,18µM*,4%,-1
